About 83,000 compounds went through this panel and 20% of them were active in at least one assay; those are over-represented in the sample as a whole.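 Treatment: one concentration, 48 hours, 96-well format. Scoring: percent growth, with anything below 10 considered active.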 Activity calls are given as the source filed them.

This passage reports growth results from PubChem BioAssay (NCI).

The subject of the test is SK-MEL-28 melanoma. Kind of test: NCI-60 one-dose screen, 48 h (100 = growth as untreated, 0 = no growth, -100 = all killed). As to conditions: 10 µM unless noted.
Consider `Nc1cc2nc3ccccc3sc-2cc1=O`, for which the growth was 46.5% (inactive).
The same measure for `Cc1noc(C)c1-c1cc(O)cc(C(O)c2ccccc2)c1` (centres undefined): 61.2% (inactive).
Then `CCCCCC(=O)N(CCCC)CCCC`, with 104% (inactive); and `COc1ccc(/C=N\NC(=O)c2ccncc2)cc1O`, with 104% (inactive); and `O=C(Cn1cc(CN2C(=O)c3ccccc3S2(=O)=O)nn1)Nc1ccc([N+](=O)[O-])cc1Cl`, with 97% (inactive).
With `Oc1ccc(Nc2nccc(-c3ccc4ccccc4c3)n2)cc1`, the growth was 50.6% (inactive).
Then `O=C1C=CC(=O)c2c1nc1n2CCCC1`, with 68.3% (inactive); and `Cc1cc(Nc2nc(N3CCOCC3)nc3ccccc23)n[nH]1`, with 72.2% (inactive).
On to `Cc1ccc(C2CC3c4ccccc4C2C2CCCCN32)cc1` (centres undefined), for which the growth is 96.4% (inactive).
The same measure for `Cc1csc2ccc(Cl)cc12`: 104% (inactive); for `O=S(=O)(Nc1ccc(F)c(Cl)c1)c1ccc(-c2cnc(C3CC3)o2)cc1`: 62.5% (inactive).
In the case of `CC#Cc1nc2ccccc2c(=O)[nH]1`, the growth is 54.3% (inactive).
The same measure for `C[C@H](CCC(=O)O)[C@H]1CC[C@H]2[C@@H]3CC[C@@H]4/C(=C\c5ccco5)C(=O)/C(=C\c5ccco5)C[C@]4(C)[C@H]3CC[C@]12C`: 44.3% (inactive).
With `Cc1cc(Nc2nc(-c3cccnc3)nc3ccccc23)n[nH]1`, the growth was 50.5% (inactive).
The same measure for `COc1cc(OC)c(/C=C/c2cc[n+](C)c3ccccc23)c(OC)c1`: 24.8% (inactive).
Then `CCCCCCCCCCCCCCCC[N+]1(CC)CCCC1`, with -38.6% (active); and `CC(=O)OCC(=O)C1CCC=CC1OC(C)=O` (centres undefined), with 108% (inactive); and `COC1C/C(=N\O)C2OC(c3ccccc3)OCC2O1` (centres undefined), with 101% (inactive).
With `CC[C@H](Nc1nc(N)nc(C)c1C#N)c1nc2cccc(NCc3ccc(C(=O)NO)cc3)c2c(=O)n1-c1ccccc1`, the growth was -0.295% (active).
Then `Cc1nn(-c2ccccc2)c2nc(C)n(-c3ccc(Br)cc3)c(=O)c12`, with 69.3% (inactive); and `Cc1ccc2c(NCCCN(C)C)c3c(C)nn(C)c3nc2c1`, with 57.1% (inactive); and `NC(CC(=O)O)C(=O)OCc1ccccc1` (centres undefined), with 99.1% (inactive).
In the case of `NCCN1CCN(c2nccc(-c3ccc4ccccc4c3)n2)CC1`, the growth is -43.4% (active).
For the compound `Nc1ccc(Nc2nccc(-c3ccc4ccccc4c3)n2)cc1`, the growth was 57.2% (inactive).
Then `CCCNc1nc(SC)nc(-c2cccc(N)c2)c1C#N`, with 121% (inactive); and `CN(C)CCOc1ccc(-c2nc3ccc(-c4nc5ccc(N6CCN(C)CC6)cc5[nH]4)cc3[nH]2)cc1`, with 45.3% (inactive); and `CCCCCCCCCCCCN1CCCC(C)C1` (centres undefined), with 90% (inactive).
Then `COc1ccc(-c2nc(Nc3cc(C)[nH]n3)c3ccccc3n2)cc1`, with 61.5% (inactive); and `CN[C@@]12CC3(C=CC(=O)C=C3)O[C@]1(Cc1ccc(OC)cc1)N(C)C(=O)N2`, with 46.7% (inactive).
With `COc1cc2cc(COc3nccc(-c4ccc(Cl)cc4)n3)c(=O)[nH]c2cc1OC`, the growth was 40.3% (inactive).
Then `Cc1ccc(S(=O)(=O)N(CCc2ccc(Cl)cc2)S(=O)(=O)c2ccc(C)cc2)cc1`, with 93.9% (inactive); and `CC[C@H](Nc1cc(C)nc(N)n1)c1nc2cccc(NCc3ccc(C(=O)NO)cc3)c2c(=O)n1-c1ccccc1`, with 5.53% (active); and `CN1CCCCC1CCN1c2ccccc2Sc2ccc(Br)cc21` (centres undefined), with 68.6% (inactive).
The same measure for `O=C1Nc2ccc(Br)cc2C12CC(c1ccccc1)=NN2` (centres undefined): 56.2% (inactive); for `O=C(N/N=C/c1ccc(O)cc1O)c1cccnc1`: 50.4% (inactive); for `O=C(Nc1ccc(F)cc1)Nc1ccc(CCO)cc1`: 106% (inactive).
The same measure for `C[C@@H]1CC[C@@H]2[C@@H]1[C@H](OC(=O)/C=C/c1ccccc1)[C@]1(C3CCCCC3)C[C@@H](OC(=O)CO)[C@@]2(C)O1`: 83.8% (inactive).
Turning to `O=C1Nc2ccccc2/C1=C/C(=N/c1nnc(-c2ccccc2)s1)c1ccccc1`, the growth is 86.4% (inactive).
On to `CCCCCCCCOC(=O)CC[C@@H](C)[C@H]1CC[C@H]2[C@@H]3[C@H](OC(=O)CCN)C[C@@H]4C[C@H](OC(=O)CCN)CC[C@]4(C)[C@H]3C[C@H](OC(=O)CCN)[C@]12C`, for which the growth is 58.4% (inactive).
